± gives the standard deviation of the averaged measurements. Targets with the largest changes are over-represented here; the source holds about 6,200 in all.
Compound: Nc1ncnc2c1ncn2[C@@H]1O[C@H](COP(=O)(O)OP(=O)(O)NP(=O)(O)O)[C@@H](O)[C@H]1O [adenylyl imidodiphosphate]
Experiment: NP40-soluble protein abundance relative to vehicle (solubility fold change) (ratio); higher = more soluble protein in presence of AMP-PNP
How it was run: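 Data come from three independent experiments in which Dounce-homogenised Jurkat crude lysate was treated at eight concentrations from 0.1 to 10 mM. Treatment ran 10 min at room temperature and then 3 min at 37 °C, after which 0.8% NP40 and benzonase were added for 60 min at 4 °C before ultracentrifugation. The supernatant underwent TMT labelling and LC-MS/MS, and vsn-normalised intensities were expressed as fold change against the detergent-processed vehicle in each replicate.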

UniProt P60228
Chain of UniProt P60228 (P60228 whole entry): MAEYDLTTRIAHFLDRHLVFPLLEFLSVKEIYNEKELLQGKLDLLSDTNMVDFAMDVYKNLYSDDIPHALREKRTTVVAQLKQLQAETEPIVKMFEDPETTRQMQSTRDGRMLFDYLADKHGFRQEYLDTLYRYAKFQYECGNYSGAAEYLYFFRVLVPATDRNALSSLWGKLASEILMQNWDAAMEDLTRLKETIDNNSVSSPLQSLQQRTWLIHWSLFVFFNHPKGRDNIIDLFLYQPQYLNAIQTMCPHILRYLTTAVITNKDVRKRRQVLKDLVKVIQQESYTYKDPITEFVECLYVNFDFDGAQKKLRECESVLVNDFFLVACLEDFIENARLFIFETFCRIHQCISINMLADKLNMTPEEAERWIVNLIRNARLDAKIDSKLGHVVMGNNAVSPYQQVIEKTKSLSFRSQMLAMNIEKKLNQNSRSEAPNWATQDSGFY
NP40-soluble protein abundance (concentration: 1mM): 1.04 ± 0.073
NP40-soluble protein abundance (concentration: 2mM): 1.04 ± 0.077
NP40-soluble protein abundance (concentration: 4mM): 1.1 ± 0.11
NP40-soluble protein abundance (concentration: 6mM): 1.18 ± 0.12
NP40-soluble protein abundance (concentration: 8mM): 1.24 ± 0.12
NP40-soluble protein abundance (concentration: 10mM): 1.33 ± 0.2

UniProt P18859|P18859-2|A8MUH2
Chain of UniProt P18859 (P18859 whole entry, one chain of several): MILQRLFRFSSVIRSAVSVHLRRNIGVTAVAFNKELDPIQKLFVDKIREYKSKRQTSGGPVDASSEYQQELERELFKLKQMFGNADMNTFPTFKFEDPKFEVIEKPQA
NP40-soluble protein abundance (concentration: 1mM): 0.948 ± 0.053
NP40-soluble protein abundance (concentration: 2mM): 0.899 ± 0.032
NP40-soluble protein abundance (concentration: 4mM): 0.867 ± 0.062
NP40-soluble protein abundance (concentration: 6mM): 0.834 ± 0.05
NP40-soluble protein abundance (concentration: 8mM): 0.825 ± 0.063
NP40-soluble protein abundance (concentration: 10mM): 0.857 ± 0.026

UniProt P54136|P54136-2
NP40-soluble protein abundance (concentration: 1mM): 0.957 ± 0.051
NP40-soluble protein abundance (concentration: 2mM): 0.888 ± 0.14
NP40-soluble protein abundance (concentration: 4mM): 0.92 ± 0.1
NP40-soluble protein abundance (concentration: 6mM): 0.92 ± 0.097
NP40-soluble protein abundance (concentration: 8mM): 0.945 ± 0.13
NP40-soluble protein abundance (concentration: 10mM): 0.894 ± 0.16

UniProt P60866|P60866-2
NP40-soluble protein abundance (concentration: 1mM): 0.932 ± 0.061
NP40-soluble protein abundance (concentration: 2mM): 0.906 ± 0.058
NP40-soluble protein abundance (concentration: 4mM): 0.883 ± 0.13
NP40-soluble protein abundance (concentration: 6mM): 0.91 ± 0.04
NP40-soluble protein abundance (concentration: 8mM): 0.889 ± 0.043
NP40-soluble protein abundance (concentration: 10mM): 0.929 ± 0.13

DLAT (UniProt P10515)
NP40-soluble protein abundance (concentration: 1mM): 0.959 ± 0.23
NP40-soluble protein abundance (concentration: 2mM): 0.904 ± 0.2
NP40-soluble protein abundance (concentration: 4mM): 0.904 ± 0.31
NP40-soluble protein abundance (concentration: 6mM): 0.877 ± 0.31
NP40-soluble protein abundance (concentration: 8mM): 0.899 ± 0.27
NP40-soluble protein abundance (concentration: 10mM): 0.923 ± 0.31

UniProt P25398
NP40-soluble protein abundance (concentration: 1mM): 0.934 ± 0.016
NP40-soluble protein abundance (concentration: 2mM): 0.955 ± 0.044
NP40-soluble protein abundance (concentration: 4mM): 0.869 ± 0.053
NP40-soluble protein abundance (concentration: 6mM): 0.872 ± 0.033
NP40-soluble protein abundance (concentration: 8mM): 0.81 ± 0.054
NP40-soluble protein abundance (concentration: 10mM): 0.847 ± 0.049

ACTR1B (UniProt P42025)
Chain of UniProt P42025 (P42025 whole entry): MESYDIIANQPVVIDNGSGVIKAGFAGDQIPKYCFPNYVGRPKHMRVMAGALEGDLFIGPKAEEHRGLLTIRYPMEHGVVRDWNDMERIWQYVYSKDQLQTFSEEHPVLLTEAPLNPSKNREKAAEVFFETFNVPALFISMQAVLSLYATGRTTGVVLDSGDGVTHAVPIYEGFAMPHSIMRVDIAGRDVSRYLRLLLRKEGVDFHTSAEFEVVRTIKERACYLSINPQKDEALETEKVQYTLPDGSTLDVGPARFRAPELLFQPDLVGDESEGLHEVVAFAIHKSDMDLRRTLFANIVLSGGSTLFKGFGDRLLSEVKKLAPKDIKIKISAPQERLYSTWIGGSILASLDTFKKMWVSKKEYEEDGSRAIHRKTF
NP40-soluble protein abundance (concentration: 1mM): 1 ± 0.062
NP40-soluble protein abundance (concentration: 2mM): 0.927 ± 0.12
NP40-soluble protein abundance (concentration: 4mM): 0.983 ± 0.071
NP40-soluble protein abundance (concentration: 6mM): 0.986 ± 0.029
NP40-soluble protein abundance (concentration: 8mM): 0.965 ± 0.063
NP40-soluble protein abundance (concentration: 10mM): 0.961 ± 0.091

UniProt P63279
Chain of UniProt P63279 (P63279 whole entry): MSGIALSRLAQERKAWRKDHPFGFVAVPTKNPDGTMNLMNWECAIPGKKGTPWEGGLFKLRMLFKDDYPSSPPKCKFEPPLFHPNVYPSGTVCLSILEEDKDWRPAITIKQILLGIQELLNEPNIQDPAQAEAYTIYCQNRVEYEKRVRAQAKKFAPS
NP40-soluble protein abundance (concentration: 1mM): 0.993 ± 0.076
NP40-soluble protein abundance (concentration: 2mM): 1.01 ± 0.076
NP40-soluble protein abundance (concentration: 4mM): 1.01 ± 0.1
NP40-soluble protein abundance (concentration: 6mM): 1.04 ± 0.12
NP40-soluble protein abundance (concentration: 8mM): 1.12 ± 0.07
NP40-soluble protein abundance (concentration: 10mM): 1.07 ± 0.066

UROS (UniProt P10746)
Chain of UniProt P10746 (P10746 whole entry): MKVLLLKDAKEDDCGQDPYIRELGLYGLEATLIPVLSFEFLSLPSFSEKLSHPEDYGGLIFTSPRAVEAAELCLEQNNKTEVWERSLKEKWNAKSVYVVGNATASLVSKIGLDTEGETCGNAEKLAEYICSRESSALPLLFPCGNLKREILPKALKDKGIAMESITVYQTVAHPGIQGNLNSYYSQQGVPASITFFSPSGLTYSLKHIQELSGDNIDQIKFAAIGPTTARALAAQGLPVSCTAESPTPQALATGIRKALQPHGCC
NP40-soluble protein abundance (concentration: 1mM): 1.04 ± 0.012
NP40-soluble protein abundance (concentration: 2mM): 1.03 ± 0.015
NP40-soluble protein abundance (concentration: 4mM): 1 ± 0.045
NP40-soluble protein abundance (concentration: 6mM): 0.99 ± 0.029
NP40-soluble protein abundance (concentration: 8mM): 0.975 ± 0.051
NP40-soluble protein abundance (concentration: 10mM): 0.982 ± 0.075

CAPZA2 (UniProt P47755)
NP40-soluble protein abundance (concentration: 1mM): 1.01 ± 0.013
NP40-soluble protein abundance (concentration: 2mM): 0.966 ± 0.02
NP40-soluble protein abundance (concentration: 4mM): 0.9851 ± 0.0046
NP40-soluble protein abundance (concentration: 6mM): 0.9821 ± 0.0042
NP40-soluble protein abundance (concentration: 8mM): 1.004 ± 0.0091
NP40-soluble protein abundance (concentration: 10mM): 0.986 ± 0.017

UniProt Q01085-2
NP40-soluble protein abundance (concentration: 1mM): 0.997 ± 0.044
NP40-soluble protein abundance (concentration: 2mM): 0.976 ± 0.057
NP40-soluble protein abundance (concentration: 4mM): 0.992 ± 0.029
NP40-soluble protein abundance (concentration: 6mM): 0.957 ± 0.037
NP40-soluble protein abundance (concentration: 8mM): 0.9409 ± 0.0074
NP40-soluble protein abundance (concentration: 10mM): 0.952 ± 0.032

ARL3 (UniProt P36405)
Chain of UniProt P36405 (P36405 whole entry): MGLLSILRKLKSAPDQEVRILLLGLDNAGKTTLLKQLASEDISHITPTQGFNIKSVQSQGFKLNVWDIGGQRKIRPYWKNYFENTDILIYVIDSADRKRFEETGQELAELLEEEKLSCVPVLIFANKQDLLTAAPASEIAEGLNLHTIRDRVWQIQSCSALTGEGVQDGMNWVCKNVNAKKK
NP40-soluble protein abundance (concentration: 1mM): 0.9899 ± 0.0033
NP40-soluble protein abundance (concentration: 2mM): 0.945 ± 0.031
NP40-soluble protein abundance (concentration: 4mM): 0.995 ± 0.048
NP40-soluble protein abundance (concentration: 6mM): 0.988 ± 0.052
NP40-soluble protein abundance (concentration: 8mM): 1.03 ± 0.041
NP40-soluble protein abundance (concentration: 10mM): 0.99 ± 0.042

LDHB (UniProt P07195)
NP40-soluble protein abundance (concentration: 1mM): 1.01 ± 0.019
NP40-soluble protein abundance (concentration: 2mM): 0.92 ± 0.025
NP40-soluble protein abundance (concentration: 4mM): 0.947 ± 0.02
NP40-soluble protein abundance (concentration: 6mM): 0.973 ± 0.036
NP40-soluble protein abundance (concentration: 8mM): 0.969 ± 0.024
NP40-soluble protein abundance (concentration: 10mM): 0.943 ± 0.013

IGFBP2 (UniProt P18065)
NP40-soluble protein abundance (concentration: 1mM): 1.03 ± 0.034
NP40-soluble protein abundance (concentration: 2mM): 1.03 ± 0.058
NP40-soluble protein abundance (concentration: 4mM): 1.01 ± 0.067
NP40-soluble protein abundance (concentration: 6mM): 0.966 ± 0.0077
NP40-soluble protein abundance (concentration: 8mM): 0.991 ± 0.021
NP40-soluble protein abundance (concentration: 10mM): 0.957 ± 0.014

UniProt O95786|O95786-2
Chain of UniProt O95786 (O95786 whole entry): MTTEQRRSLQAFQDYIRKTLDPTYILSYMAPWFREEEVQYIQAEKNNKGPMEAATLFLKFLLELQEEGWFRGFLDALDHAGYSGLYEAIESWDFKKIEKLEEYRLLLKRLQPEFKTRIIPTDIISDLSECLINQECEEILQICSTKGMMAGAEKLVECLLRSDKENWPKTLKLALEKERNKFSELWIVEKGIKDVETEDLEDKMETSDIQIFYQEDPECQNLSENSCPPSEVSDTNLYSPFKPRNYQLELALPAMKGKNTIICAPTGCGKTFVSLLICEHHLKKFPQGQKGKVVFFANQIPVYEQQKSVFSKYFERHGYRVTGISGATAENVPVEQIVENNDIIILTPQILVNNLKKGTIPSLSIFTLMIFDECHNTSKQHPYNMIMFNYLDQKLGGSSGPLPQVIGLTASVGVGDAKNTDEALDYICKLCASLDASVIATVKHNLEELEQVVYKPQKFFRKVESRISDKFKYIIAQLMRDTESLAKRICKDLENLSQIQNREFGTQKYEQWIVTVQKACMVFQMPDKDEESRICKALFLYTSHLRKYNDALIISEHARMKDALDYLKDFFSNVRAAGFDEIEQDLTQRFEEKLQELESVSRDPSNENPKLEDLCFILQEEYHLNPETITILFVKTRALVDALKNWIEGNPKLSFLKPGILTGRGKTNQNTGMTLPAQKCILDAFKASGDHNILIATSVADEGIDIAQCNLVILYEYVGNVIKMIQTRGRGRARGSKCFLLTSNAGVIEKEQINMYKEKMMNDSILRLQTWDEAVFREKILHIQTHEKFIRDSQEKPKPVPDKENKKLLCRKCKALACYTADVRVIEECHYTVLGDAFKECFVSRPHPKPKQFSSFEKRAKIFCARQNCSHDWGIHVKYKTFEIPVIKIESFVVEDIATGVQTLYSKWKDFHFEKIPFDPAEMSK
NP40-soluble protein abundance (concentration: 1mM): 0.996 ± 0.051
NP40-soluble protein abundance (concentration: 2mM): 0.944 ± 0.035
NP40-soluble protein abundance (concentration: 4mM): 0.978 ± 0.022
NP40-soluble protein abundance (concentration: 6mM): 0.942 ± 0.017
NP40-soluble protein abundance (concentration: 8mM): 0.967 ± 0.021
NP40-soluble protein abundance (concentration: 10mM): 0.933 ± 0.029

UniProt P49005|F8W8R3
NP40-soluble protein abundance (concentration: 1mM): 0.977 ± 0.021
NP40-soluble protein abundance (concentration: 2mM): 0.947 ± 0.059
NP40-soluble protein abundance (concentration: 4mM): 0.973 ± 0.027
NP40-soluble protein abundance (concentration: 6mM): 0.929 ± 0.011
NP40-soluble protein abundance (concentration: 8mM): 0.9339 ± 0.0057
NP40-soluble protein abundance (concentration: 10mM): 0.925 ± 0.037

UniProt Q12872|Q12872-2
Chain of UniProt Q12872 (Q12872 whole entry): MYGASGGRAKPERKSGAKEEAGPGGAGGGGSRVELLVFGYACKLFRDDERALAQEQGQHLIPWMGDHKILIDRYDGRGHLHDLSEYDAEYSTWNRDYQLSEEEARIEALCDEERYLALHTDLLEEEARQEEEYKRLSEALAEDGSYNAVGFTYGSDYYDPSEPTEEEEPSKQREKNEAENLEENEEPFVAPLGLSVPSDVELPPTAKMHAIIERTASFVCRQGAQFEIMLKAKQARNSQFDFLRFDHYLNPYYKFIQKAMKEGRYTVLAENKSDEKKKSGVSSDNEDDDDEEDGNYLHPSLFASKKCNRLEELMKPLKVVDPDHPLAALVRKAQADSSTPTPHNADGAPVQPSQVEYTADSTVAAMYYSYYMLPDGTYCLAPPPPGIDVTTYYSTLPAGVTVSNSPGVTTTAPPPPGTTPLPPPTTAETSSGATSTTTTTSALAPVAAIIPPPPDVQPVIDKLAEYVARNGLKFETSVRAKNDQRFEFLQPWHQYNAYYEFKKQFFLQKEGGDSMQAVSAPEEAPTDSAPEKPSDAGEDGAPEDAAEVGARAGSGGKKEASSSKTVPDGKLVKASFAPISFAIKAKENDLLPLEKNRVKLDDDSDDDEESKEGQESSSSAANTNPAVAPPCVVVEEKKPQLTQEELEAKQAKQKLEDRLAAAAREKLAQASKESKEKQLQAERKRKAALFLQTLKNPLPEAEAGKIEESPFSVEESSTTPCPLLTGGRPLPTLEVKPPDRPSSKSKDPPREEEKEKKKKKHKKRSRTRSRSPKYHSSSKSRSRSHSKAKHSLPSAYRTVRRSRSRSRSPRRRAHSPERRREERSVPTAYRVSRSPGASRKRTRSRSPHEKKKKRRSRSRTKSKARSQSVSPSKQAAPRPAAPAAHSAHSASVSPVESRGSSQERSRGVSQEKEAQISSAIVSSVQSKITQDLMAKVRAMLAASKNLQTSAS
NP40-soluble protein abundance (concentration: 1mM): 1.04 ± 0.04
NP40-soluble protein abundance (concentration: 2mM): 1.11 ± 0.061
NP40-soluble protein abundance (concentration: 4mM): 1.12 ± 0.043
NP40-soluble protein abundance (concentration: 6mM): 1.17 ± 0.097
NP40-soluble protein abundance (concentration: 8mM): 1.2 ± 0.1
NP40-soluble protein abundance (concentration: 10mM): 1.33 ± 0.1

UniProt P20073|P20073-2
NP40-soluble protein abundance (concentration: 1mM): 0.966 ± 0.053
NP40-soluble protein abundance (concentration: 2mM): 0.996 ± 0.093
NP40-soluble protein abundance (concentration: 4mM): 0.989 ± 0.069
NP40-soluble protein abundance (concentration: 6mM): 0.998 ± 0.086
NP40-soluble protein abundance (concentration: 8mM): 1.04 ± 0.052
NP40-soluble protein abundance (concentration: 10mM): 0.995 ± 0.096

NUP155 (UniProt O75694)
Chain of UniProt O75694 (O75694 whole entry): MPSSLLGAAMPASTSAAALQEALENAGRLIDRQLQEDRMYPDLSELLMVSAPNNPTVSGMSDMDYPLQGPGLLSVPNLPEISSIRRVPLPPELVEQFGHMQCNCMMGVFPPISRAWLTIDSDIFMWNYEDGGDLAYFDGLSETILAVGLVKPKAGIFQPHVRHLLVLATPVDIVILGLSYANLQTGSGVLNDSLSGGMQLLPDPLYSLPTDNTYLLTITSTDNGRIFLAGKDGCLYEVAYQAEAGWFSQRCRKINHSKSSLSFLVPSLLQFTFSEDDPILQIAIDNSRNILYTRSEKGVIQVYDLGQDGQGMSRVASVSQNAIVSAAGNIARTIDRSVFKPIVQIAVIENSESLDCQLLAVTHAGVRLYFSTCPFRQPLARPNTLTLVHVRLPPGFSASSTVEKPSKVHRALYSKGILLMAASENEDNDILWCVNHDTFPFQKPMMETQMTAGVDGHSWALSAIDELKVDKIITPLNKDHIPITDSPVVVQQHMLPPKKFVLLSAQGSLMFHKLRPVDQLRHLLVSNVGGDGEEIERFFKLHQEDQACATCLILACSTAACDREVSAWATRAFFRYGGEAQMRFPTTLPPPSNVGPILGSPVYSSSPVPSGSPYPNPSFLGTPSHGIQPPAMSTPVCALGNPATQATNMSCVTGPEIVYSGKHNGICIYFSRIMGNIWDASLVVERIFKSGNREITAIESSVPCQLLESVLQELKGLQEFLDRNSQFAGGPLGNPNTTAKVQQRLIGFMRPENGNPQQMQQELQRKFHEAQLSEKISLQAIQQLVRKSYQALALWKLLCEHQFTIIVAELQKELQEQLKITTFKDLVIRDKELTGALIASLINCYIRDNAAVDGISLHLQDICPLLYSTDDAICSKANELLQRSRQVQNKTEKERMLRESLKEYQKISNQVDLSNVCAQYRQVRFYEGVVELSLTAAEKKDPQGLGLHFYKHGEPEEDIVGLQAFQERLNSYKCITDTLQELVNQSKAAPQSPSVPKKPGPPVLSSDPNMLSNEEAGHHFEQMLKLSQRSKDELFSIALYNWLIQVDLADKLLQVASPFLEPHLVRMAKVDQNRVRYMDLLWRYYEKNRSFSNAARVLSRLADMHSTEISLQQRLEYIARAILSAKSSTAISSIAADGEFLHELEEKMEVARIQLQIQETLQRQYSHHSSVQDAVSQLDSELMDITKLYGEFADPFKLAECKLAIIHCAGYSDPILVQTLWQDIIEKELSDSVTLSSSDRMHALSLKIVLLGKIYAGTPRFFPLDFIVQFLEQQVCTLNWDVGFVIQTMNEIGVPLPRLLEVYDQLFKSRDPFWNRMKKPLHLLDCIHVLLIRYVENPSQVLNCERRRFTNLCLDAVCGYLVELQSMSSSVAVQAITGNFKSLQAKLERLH
NP40-soluble protein abundance (concentration: 1mM): 0.983 ± 0.046
NP40-soluble protein abundance (concentration: 2mM): 0.919 ± 0.062
NP40-soluble protein abundance (concentration: 4mM): 1 ± 0.025
NP40-soluble protein abundance (concentration: 6mM): 0.98 ± 0.039
NP40-soluble protein abundance (concentration: 8mM): 1.01 ± 0.035
NP40-soluble protein abundance (concentration: 10mM): 1 ± 0.023

GCLC (UniProt P48506)
NP40-soluble protein abundance (concentration: 1mM): 0.993 ± 0.027
NP40-soluble protein abundance (concentration: 2mM): 0.928 ± 0.043
NP40-soluble protein abundance (concentration: 4mM): 0.976 ± 0.033
NP40-soluble protein abundance (concentration: 6mM): 0.941 ± 0.014
NP40-soluble protein abundance (concentration: 8mM): 0.963 ± 0.029
NP40-soluble protein abundance (concentration: 10mM): 0.922 ± 0.02

UniProt P36639|P36639-2|P36639-3|P36639-4
NP40-soluble protein abundance (concentration: 1mM): 1 ± 0.037
NP40-soluble protein abundance (concentration: 2mM): 0.988 ± 0.059
NP40-soluble protein abundance (concentration: 4mM): 1.09 ± 0.085
NP40-soluble protein abundance (concentration: 6mM): 1.03 ± 0.022
NP40-soluble protein abundance (concentration: 8mM): 1.07 ± 0.012
NP40-soluble protein abundance (concentration: 10mM): 1.06 ± 0.065

Source: the supplement of paper PMC6411743
